What all share (conditions): concentration: 1 μM, replicates: in singlicate; n = 1
Experiment [1] relates to CAMK1.
Experiment [2] relates to CAMK2A.
Experiment [3] deals with CAMK2B.
The subject of experiment [4] is CAMK2D.
In experiment [5] the test system is CAMK2G.
For experiment [6], the system named is CAMK4.
For experiment [7], the system named is CAMKK1.
Experiment [8] concerns CAMKK2.
In experiment [9] the test system is CASK.
Experiment [10] has as its system T1, CDC2L1.
T1 construct: gene CDK11B

Experiment [11] deals with CDC2L2.
The test system of experiment [12] is T2, CDC2L5.
T2 construct: gene CDK13

Experiment [13] has as its system T3, CDK11.
T3 construct: gene CDK19

The test system of experiment [14] is CDK2.
The test system of experiment [15] is CDK3.
Experiment [16] concerns CDK4-cyclinD1.
Experiment [17] deals with CDK4-cyclinD3.
In experiment [18] the test system is CDK4.
Experiment [19] has as its system CDK5.
In experiment [20] the test system is CDK7.

The values below come from article PMC5540273 (PLoS ONE, 2017).
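Note: KINOMEscan kinase panel screen.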

Take `CSc1ccc(NC2=C(c3ccc(Cl)cc3)C(=O)NC2=O)cc1` [SB-317658]: the “%Inh” value in experiment [1] is 19%; in [2] it was 4%; in experiment [3] it was 0%; in experiment [4], 18%; in [5] it was 1%; in experiment [6] it was 12%. Besides, the “%Inh” value in experiment [7] turned out to be 0%; in experiment [8], 0%; in experiment [9], 0%; in [10] it was 0%; in [11] it was 2%; in [12] it was 0%. Besides, the “%Inh” value in experiment [13] is 0%; in [14], 6%; in [15] it was 18%; in [16], 0%; in [17], 0%; in experiment [18], 12%. For the same compound, the “%Inh” value in experiment [19] amounted to 28%; in [20], 36%.
For `COc1cccc(C2=C(Nc3cccc(O)c3)C(=O)NC2=O)c1` [SB-390771], the “%Inh” value in [1] came out at 4%; in experiment [2], 17%; in experiment [3] it was 0%; in experiment [4] it was 25%; in [5] it was 34%; in experiment [6], 0%. The “%Inh” value in [7] stood at 15%; in experiment [8], 28%; in experiment [9], 28%; in experiment [10], 0%; in experiment [11], 15%; in experiment [12], 0%. The “%Inh” value in experiment [13] amounted to 0%; in experiment [14] it was 18%; in [15], 13%; in [16], 0%; in [17], 0%; in experiment [18], 0%. Also, the “%Inh” value is listed as 0% in [19] and 98.3% in experiment [20].
`N#CC1(c2cccc(C(=O)Nc3cccc(Oc4ccc5nc(NC(=O)C6CC6)sc5n4)c3)c2)CC1`: the “%Inh” value in experiment [1] was determined as 0%; in experiment [2], 29%; in experiment [3], 26%; in experiment [4], 20%; in [5] it was 100%; in experiment [6] it was 2%. For the same compound, the “%Inh” value in [7] is on record as 9%; in experiment [8] it was 99.6%; in [9], 16%; in [10], 0%; in experiment [11], 0%; in experiment [12], 6%. Besides, the “%Inh” value in experiment [13] was determined as 24%; in [14] it was 0%; in experiment [15], 0%; in [16], 15%; in experiment [17], 1%; in [18], 0%. Also, the “%Inh” value in [19] stood at 0%; in experiment [20] it was 12%.
Turning to `CN(c1ccc(NC(=O)Nc2cccc(Cl)c2)cc1)c1ccnc(N)n1.Cl` [GW830707], the “%Inh” value in experiment [1] was 2%; in [2], 0%; in experiment [3] it was 0%; in [4] it was 10%; in experiment [5] it was 8%; in experiment [6], 14%. For the same compound, the “%Inh” value was 0% in experiment [7]; 14% in [8]; 7% in experiment [9]; 0% in experiment [10]; 12% in experiment [11]; 43% in experiment [12]. Moreover, the “%Inh” value in experiment [13] is given as 77%; in [14] it was 9%; in [15], 0%; in experiment [16], 57%; in experiment [17], 0%; in experiment [18], 4%. For the same compound, the “%Inh” value turned out to be 5% in experiment [19] and 24% in [20].
As to `COc1cccc2c(-c3ccncc3)c(-c3ccc(F)cc3)nn12` [GW468513], the “%Inh” value in experiment [1] was 0%; in experiment [2] it was 0%; in [3] it was 0%; in experiment [4], 0%; in experiment [5] it was 13%; in experiment [6] it was 0%. The “%Inh” value is given as 6% in experiment [7]; 5% in [8]; 0% in [9]; 0% in [10]; 4% in [11]; 0% in [12]. The “%Inh” value is reported as 8% in experiment [13]; 4% in [14]; 6% in experiment [15]; 27% in experiment [16]; 0% in experiment [17]; 0% in experiment [18]. Besides, the “%Inh” value in experiment [19] and in [20] was 0% each time.
As for `Cc1ccc(Nc2ccnc(Nc3ccc(C)c(F)c3)n2)cc1O.Cl` [GW582868], the “%Inh” value was found to be 1% in [1]; 96.6% in experiment [2]; 95.3% in [3]; 0% in experiment [4]; 0% in experiment [5]; 0% in experiment [6]. The “%Inh” value in experiment [7] was 0%; in [8], 0%; in experiment [9] it was 13%; in [10], 0%; in experiment [11], 0%; in experiment [12], 0%. Also, the “%Inh” value in [13] is reported as 6%; in [14] it was 0%; in experiment [15], 0%; in [16] it was 0%; in experiment [17], 5%; in [18], 0%. For the same compound, the “%Inh” value in [19] and in experiment [20] was 0% each time.
For the compound `Nc1ncnc2scc(-c3ccc(NC(=O)Cc4cc(F)ccc4F)cc3)c12.O=C(O)C(F)(F)F` [SB-731254-M], the “%Inh” value in experiment [1] worked out at 16%; in experiment [2], 0%; in [3], 0%; in [4], 10%; in [5] it was 5%; in [6], 0%. Further, the “%Inh” value in [7] is 17%; in experiment [8], 12%; in experiment [9], 21%; in experiment [10], 11%; in experiment [11] it was 36%; in experiment [12], 0%. Further, the “%Inh” value in [13] came to 99%; in experiment [14] it was 0%; in experiment [15], 0%; in [16], 0%; in experiment [17], 11%; in [18], 0%. The “%Inh” value in experiment [19] is 2%; in experiment [20], 0%.
Regarding `Nc1ncc(-c2cn[nH]c2)c2scc(-c3ccc4c(c3)CCN4C(=O)Cc3ccccc3)c12` [GSK2593067], the “%Inh” value in [1] is recorded as 33%; in experiment [2], 0%; in experiment [3] it was 0%; in experiment [4], 0%; in experiment [5] it was 18%; in experiment [6], 0%. Besides, the “%Inh” value is given as 56% in experiment [7]; 8% in experiment [8]; 13% in [9]; 0% in experiment [10]; 0% in [11]; 0% in experiment [12]. In addition, the “%Inh” value in [13] came to 23%; in [14], 0%; in [15], 2%; in experiment [16], 0%; in experiment [17], 0%; in experiment [18], 0%. Also, the “%Inh” value in [19] and in experiment [20] was 0% each time.
Consider `Cc1ccc(NC(=O)c2ccc(Cl)c(Cl)c2)cc1-c1ccc(C(=O)Nc2ccncc2)cc1` [GSK1398460], for which the “%Inh” value in [1] worked out at 27%; in experiment [2], 0%; in experiment [3] it was 0%; in [4] it was 7%; in experiment [5], 0%; in experiment [6], 9%. The “%Inh” value worked out at 0% in [7]; 4% in experiment [8]; 0% in experiment [9]; 2% in experiment [10]; 14% in experiment [11]; 0% in experiment [12]. Further, the “%Inh” value in experiment [13] amounted to 13%; in experiment [14] it was 0%; in experiment [15], 5%; in experiment [16], 0%; in experiment [17], 0%; in experiment [18], 0%. For the same compound, the “%Inh” value in experiment [19] and in [20] was 0% in each case.
Turning to `COC(=O)Nc1nc2cc(Oc3ccc(NC(=O)Nc4cccc(SC)c4)cc3)ccc2[nH]1.Cl` [GW697999], the “%Inh” value amounted to 11% in experiment [1]; 18% in experiment [2]; 28% in experiment [3]; 0% in [4]; 12% in experiment [5]; 0% in experiment [6]. Besides, the “%Inh” value amounted to 0% in [7]; 0% in experiment [8]; 16% in [9]; 0% in [10]; 1% in [11]; 0% in experiment [12]. For the same compound, the “%Inh” value stood at 8% in experiment [13]; 0% in experiment [14]; 8% in experiment [15]; 34% in experiment [16]; 0% in [17]; 49% in experiment [18]. The entries for the “%Inh” value in experiment [19] and in [20] were 0% and 54%, respectively.
